Measurements reported in PubChem BioAssay AID1159580 (chemical genetic matrix, 2015).
Values joined by “and” are separate entries in the source; they are usually repeats but may differ in a detail not shown here. Equal values may be shown once. About 2,000 (36%) of roughly 5,500 compounds were called active. About 18% were inconclusive and are not listed. No stated cut-off is given here; in the data, active means normalized growth mostly below about 0.91 (no sharp cut-off); inconclusive means no clear call, values can overlap the other calls; inactive means mostly above about 0.92. This is one part of the list.

Experiment: chemical genetic growth profiling, strain panel (AID 1159580);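 further: tested at 20 µM; growth read once vehicle control cultures reached saturation at 30 °C; 1 = growth at the plate median or of vehicle wells; lower values mean less growth of the strain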
Conditions: growth OD

Measured: normalized growth

CN1CCC(=C2c3ccccc3CC(=O)c3sccc32)CC1
inactive: S. cerevisiae deletion strains, locus YKL009W, strain mrt4, hits give low values 1.02 | S. cerevisiae deletion strains, locus YKL068W, hits give low values 1.02 | S. cerevisiae deletion strains, locus YKL085W, strain MDH1 (second series), hits give low values 1.01 | S. cerevisiae deletion strains, locus YKL085W, strain MDH1, hits give low values 1.01 | S. cerevisiae deletion strains, locus YKL160W, strain elf1, hits give low values 0.987 | S. cerevisiae deletion strains, locus YKL190W, strain CNB1, hits give low values 1.01 | S. cerevisiae deletion strains, locus YKR001C, strain vps1, hits give low values 1.01 | S. cerevisiae deletion strains, locus YKR026C, strain gcn3, hits give low values 0.981 | S. cerevisiae deletion strains, locus YKR091W, strain srl3, hits give low values 0.979 | S. cerevisiae deletion strains, locus YLL001W, strain dnm1, hits give low values 0.935 | S. cerevisiae deletion strains, locus YLL026W, hits give low values 0.963 | S. cerevisiae deletion strains, locus YLL041C, strain sdh2, hits give low values 0.986 | S. cerevisiae deletion strains, locus YLR027C, strain aat2, hits give low values 0.973 | S. cerevisiae deletion strains, locus YLR039C, strain RIC1, hits give low values 0.996 | S. cerevisiae deletion strains, locus YLR058C, strain SHM2, hits give low values 1 | S. cerevisiae deletion strains, locus YLR102C, strain apc9, hits give low values 1.01 | S. cerevisiae deletion strains, locus YLR113W, strain HOG1, hits give low values 1.02 | S. cerevisiae deletion strains, locus YLR221C, strain rsa3, hits give low values 1.04 | S. cerevisiae deletion strains, locus YLR258W, strain gsy2, hits give low values 1.01 | S. cerevisiae deletion strains, locus YLR262C, strain YPT6 (second series), hits give low values 0.956 | S. cerevisiae deletion strains, locus YLR262C, strain YPT6, hits give low values 1 | S. cerevisiae deletion strains, locus YLR268W, strain sec22, hits give low values 1.03 | S. cerevisiae deletion strains, locus YLR320W, strain mms22, hits give low values 1.02 | S. cerevisiae deletion strains, locus YLR330W, strain CHS5, hits give low values 1 | S. cerevisiae deletion strains, locus YLR342W, strain FKS1 (second series), hits give low values 0.991 | S. cerevisiae deletion strains, locus YLR342W, strain FKS1, hits give low values 0.967 | S. cerevisiae deletion strains, locus YLR357W, strain rsc2, hits give low values 0.969 | S. cerevisiae deletion strains, locus YLR370C, strain arc18, hits give low values 0.971 | S. cerevisiae deletion strains, locus YLR371W, strain rom2, hits give low values 1.01 | S. cerevisiae deletion strains, locus YLR384C, strain iki3, hits give low values 0.974 | S. cerevisiae deletion strains, locus YLR418C, strain cdc73, hits give low values 0.976 | S. cerevisiae deletion strains, locus YML016C, strain PPZ1, hits give low values 1.01 | S. cerevisiae deletion strains, locus YML032C, strain rad52, hits give low values 1.02 | S. cerevisiae deletion strains, locus YML120C, strain ndi1, hits give low values 0.965 | S. cerevisiae deletion strains, locus YML124C, strain tub3, hits give low values 1.01 | S. cerevisiae deletion strains, locus YMR058W, strain fet3, hits give low values 0.979 | S. cerevisiae deletion strains, locus YMR078C, strain ctf18, hits give low values 1 | S. cerevisiae deletion strains, locus YMR125W, strain sto1, hits give low values 0.955 | S. cerevisiae deletion strains, locus YMR129W, hits give low values 0.981 | S. cerevisiae deletion strains, locus YMR205C, strain PFK2, hits give low values 0.987 | S. cerevisiae deletion strains, locus YMR223W, strain ubp8, hits give low values 0.993 | S. cerevisiae deletion strains, locus YMR231W, strain pep5, hits give low values 0.974 | S. cerevisiae deletion strains, locus YMR263W, strain SAP30, hits give low values 1.02 | S. cerevisiae deletion strains, locus YMR307W, strain GAS1, hits give low values 0.971 | S. cerevisiae deletion strains, locus YNL067W, strain RPL9B, hits give low values 1.02 | S. cerevisiae deletion strains, locus YNL071W, strain lat1, hits give low values 0.987 | S. cerevisiae deletion strains, locus YNL128W, strain TEP1, hits give low values 1.01 and 0.992 | S. cerevisiae deletion strains, locus YNL153C, strain GIM3, hits give low values 1.02 and 0.986 | S. cerevisiae deletion strains, locus YNL175C, strain NOP13, hits give low values 0.996 | S. cerevisiae deletion strains, locus YNL183C, strain NPR1, hits give low values 0.991 | S. cerevisiae deletion strains, locus YNL197C, strain WHI3, hits give low values 0.995 | S. cerevisiae deletion strains, locus YNL209W, strain ssb2, hits give low values 0.988 | S. cerevisiae deletion strains, locus YNL224C, strain SQS1, hits give low values 1.02 | S. cerevisiae deletion strains, locus YNL233W, strain BNI4, hits give low values 1.01 | S. cerevisiae deletion strains, locus YNL248C, strain rpa49, hits give low values 0.983 | S. cerevisiae deletion strains, locus YNL250W, strain rad50, hits give low values 1.01 | S. cerevisiae deletion strains, locus YNL271C, strain bni1, hits give low values 1.02 | S. cerevisiae deletion strains, locus YNL298W, strain CLA4, hits give low values 1.01 | S. cerevisiae deletion strains, locus YNL307C, strain MCK1, hits give low values 1 | S. cerevisiae deletion strains, locus YNL322C, strain KRE1 (second series), hits give low values 0.975 | S. cerevisiae deletion strains, locus YNL322C, strain KRE1, hits give low values 1.01 and 0.991 | S. cerevisiae deletion strains, locus YNR049C, strain mso1, hits give low values 0.994 | S. cerevisiae deletion strains, locus YNR052C, strain pop2, hits give low values 1.01 | S. cerevisiae deletion strains, locus YOL006C, strain TOP1, hits give low values 1.05 | S. cerevisiae deletion strains, locus YOL012C, strain htz1 1.02 | S. cerevisiae deletion strains, locus YOL147C, strain pex11, hits give low values 1 | S. cerevisiae deletion strains, locus YOR001W, strain rrp6, hits give low values 0.95 | S. cerevisiae deletion strains, locus YOR061W, strain CKA2, hits give low values 1.01 | S. cerevisiae deletion strains, locus YOR069W, strain VPS5, hits give low values 0.999 | S. cerevisiae deletion strains, locus YOR070C, strain gyp1, hits give low values 0.999 | S. cerevisiae deletion strains, locus YOR080W, strain dia2, hits give low values 0.967 | S. cerevisiae deletion strains, locus YOR083W, strain WHI5 (second series), hits give low values 1.01 | S. cerevisiae deletion strains, locus YOR083W, strain WHI5, hits give low values 0.962 | S. cerevisiae deletion strains, locus YOR106W, strain vam3, hits give low values 0.956 | S. cerevisiae deletion strains, locus YOR136W, strain idh2, hits give low values 1 | S. cerevisiae deletion strains, locus YOR144C, strain elg1, hits give low values 1 | S. cerevisiae deletion strains, locus YOR184W, strain ser1, hits give low values 0.989 | S. cerevisiae deletion strains, locus YOR231W, strain MKK1, hits give low values 1.02 | S. cerevisiae deletion strains, locus YOR265W, strain rbl2, hits give low values 0.988 | S. cerevisiae deletion strains, locus YOR270C, strain vph1, hits give low values 0.98 | S. cerevisiae deletion strains, locus YOR290C, strain snf2, hits give low values 1 | S. cerevisiae deletion strains, locus YOR316C, strain cot1, hits give low values 1.01 | S. cerevisiae deletion strains, locus YPL051W, strain arl3, hits give low values 0.991 | S. cerevisiae deletion strains, locus YPL055C, strain LGE1, hits give low values 1.01 | S. cerevisiae deletion strains, locus YPL078C, strain atp4, hits give low values 0.923 | S. cerevisiae deletion strains, locus YPL106C, strain sse1, hits give low values 0.979 | S. cerevisiae deletion strains, locus YPL240C, strain hsp82, hits give low values 0.99 | S. cerevisiae deletion strains, locus YPL241C, strain CIN2, hits give low values 1 | S. cerevisiae deletion strains, locus YPL256C, strain CLN2, hits give low values 1.04 | S. cerevisiae deletion strains, locus YPR119W, strain clb2, hits give low values 1.01 | S. cerevisiae deletion strains, locus YPR141C, strain kar3, hits give low values 1.01 | S. cerevisiae deletion strains, locus YPR163C, strain tif3, hits give low values 1.02 | S. cerevisiae deletion strains, locus YPR167C, strain met16, hits give low values 1 | S. cerevisiae deletion strains, strain wtn01, hits give low values 1.01 | S. cerevisiae strains, strain wild type, hits give low values 1.01
